Results published in PubChem BioAssay AID1159580 (chemical genetic matrix, 2015).
Out of some 5,500 compounds screened, about 2,000 (36%) were called active. Inconclusive results (about 18%) are left out. Rule as the data show it: active = normalized growth mostly below about 0.91 (no sharp cut-off); inconclusive = no clear call, values can overlap the other calls; inactive = mostly above about 0.92. This is one part of the list.

Test: chemical genetic growth profiling, strain panel (AID 1159580);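 also: tested at 20 µM; growth read once vehicle control cultures reached saturation at 30 °C; 1 = growth at the plate median or of vehicle wells; lower values mean less growth of the strain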
Conditions: S. cerevisiae deletion strains, growth OD
[1] = locus YDL101C, strain DUN1, active compounds read low
[2] = locus YDR150W, strain NUM1, active compounds read low
[3] = locus YGR078C, strain PAC10, active compounds read low
[4] = locus YHR030C, strain SLT2, active compounds read low
[5] = locus YPL055C, strain LGE1, active compounds read low

Measured: normalized growth

OC(CSc1ccccc1)CN1CCN(c2ccc(C(F)(F)F)cn2)CC1 (stereo not drawn)
active: locus YDL134C, strain PPH21, active compounds read low 0.185 | locus YEL061C, strain CIN8, active compounds read low 0.657 | [4] 0.203 | locus YLR039C, strain RIC1, active compounds read low 0.591 | locus YLR085C, strain ARP6, active compounds read low 0.387 | locus YLR262C, strain YPT6, active compounds read low 0.468 | locus YML094W, strain GIM5, active compounds read low 0.686 | locus YNL298W, strain CLA4 (second series), active compounds read low 0.601 | locus YNR030W, strain Alg12, active compounds read low 0.668 | locus YPL241C, strain CIN2, active compounds read low 0.763 | locus YPR135W, strain CTF4, active compounds read low 0.442
inactive: locus YAL013W, strain DEP1, active compounds read low 1.01 | locus YBR229C, strain ROT2, active compounds read low 1 | [1] 1.01 | [2] 0.87 | [3] 1 | locus YHR087W, strain rtc3, active compounds read low 0.994 | locus YJR043C, strain POL32, active compounds read low 0.991 | locus YJR075W, strain HOC1, active compounds read low 1 | locus YLR058C, strain SHM2 (second series), active compounds read low 1.01 | locus YMR219W, strain ESC1, active compounds read low 1 | locus YMR263W, strain SAP30, active compounds read low 0.966 | locus YMR307W, strain GAS1, active compounds read low 0.698 | locus YNL153C, strain GIM3, active compounds read low 1.03 | locus YNL322C, strain KRE1, active compounds read low 1.01 | [5] 0.898

COc1ccccc1N1CCN(CC(O)COc2cccc3ccccc23)CC1 (stereo not drawn)
inactive: locus YAL040C, strain CLN3, active compounds read low 0.993 | locus YCL061C, strain MRC1 (second series), active compounds read low 0.992 | [2] 0.998 | locus YDR363W, strain ESC2, active compounds read low 0.965 | locus YER002W, strain NOP16, active compounds read low 1.02 | [3] 0.978 | locus YNL175C, strain NOP13, active compounds read low 1.01 | locus YNL197C, strain WHI3, active compounds read low 1.04 | locus YNL224C, strain SQS1, active compounds read low 0.99 | locus YOR083W, strain WHI5 (second series), active compounds read low 1.02 | [5] 0.976

OC(CSc1ccccc1)CN1CCN(c2nc(-c3ccccc3)ns2)CC1 (stereo not drawn)
active: locus YLR113W, strain HOG1, active compounds read low 0.847
inactive: locus YAR019C, strain CDC15, active compounds read low 0.991 | locus YBL105C, strain PKC1, active compounds read low 0.977 | locus YBR135W, strain CKS1, active compounds read low 0.993 | locus YBR136W, strain MEC1, active compounds read low 0.977 | locus YBR160W, strain CDC28, active compounds read low 0.982 | locus YDL017W, strain CDC7, active compounds read low 0.989 | locus YDL028C, strain MPS1, active compounds read low 0.99 | [1] 0.98 | locus YDL108W, strain KIN28, active compounds read low 0.99 | locus YDL132W, strain cdc53, active compounds read low 0.996 | locus YDL214C, strain PRR2, active compounds read low 0.932 | locus YDR052C, strain DBF4, active compounds read low 0.981 | locus YDR054C, strain cdc34, active compounds read low 0.977 | locus YDR226W, strain ADK1, active compounds read low 0.989 | locus YDR477W, strain SNF1, active compounds read low 0.931 | locus YER123W, strain YCK3, active compounds read low 0.908 | locus YER133W, strain GLC7, active compounds read low 0.941 | locus YFL009W, strain cdc4, active compounds read low 0.987 | locus YFL029C, strain CAK1, active compounds read low 0.983 | locus YFR003C, strain YPI1, active compounds read low 0.989 | locus YFR019W, strain FAB1, active compounds read low 0.93 | locus YFR028C, strain CDC14, active compounds read low 0.984 | locus YGR040W, strain KSS1, active compounds read low 0.915 | locus YGR052W, strain FMP48, active compounds read low 0.993 | locus YGR092W, strain DBF2, active compounds read low 0.935 | [4] 0.941 | locus YHR079C, strain IRE1, active compounds read low 0.962 | locus YHR082C, strain KSP1, active compounds read low 0.983 | locus YHR205W, strain SCH9, active compounds read low 0.921 | locus YIL147C, strain SLN1, active compounds read low 0.987 | locus YJL095W, strain BCK1, active compounds read low 0.947 | locus YJL128C, strain PBS2, active compounds read low 0.945 | locus YJL157C, strain FAR1, active compounds read low 0.915 | locus YJR016C, strain ILV3, active compounds read low 0.982 | locus YJR066W, strain TOR1 (second series), active compounds read low 0.888 | locus YJR066W, strain TOR1, active compounds read low 1.01 | locus YKL048C, strain ELM1, active compounds read low 0.954 | locus YKL067W, strain YNK1, active compounds read low 0.943 | locus YKL101W, strain HSL1, active compounds read low 0.927 | locus YKL193C, strain SDS22, active compounds read low 0.987 | locus YKL203C, strain TOR2, active compounds read low 0.989 | locus YLR133W, strain CKI1, active compounds read low 0.935 | locus YLR403W, strain SFP1, active compounds read low 0.9 | locus YML070W, strain DAK1, active compounds read low 0.9 | locus YMR001C, strain CDC5, active compounds read low 0.983 | locus YMR205C, strain PFK2 (second series), active compounds read low 0.944 | locus YMR277W, strain FCP1, active compounds read low 0.991 | locus YNL006W, strain LST8, active compounds read low 0.997 | locus YNL020C, strain ARK1, active compounds read low 0.935 | locus YNL161W, strain CBK1, active compounds read low 0.98 | locus YNL183C, strain NPR1, active compounds read low 0.972 | locus YNL207W, strain RIO2, active compounds read low 0.987 | locus YNL222W, strain SSU72, active compounds read low 0.991 | locus YNL307C, strain MCK1 (second series), active compounds read low 0.927 | locus YOL078W, strain AVO1, active compounds read low 0.98 | locus YOL136C, strain PFK27, active compounds read low 0.903 | locus YOR061W, strain CKA2, active compounds read low 0.936 | locus YOR119C, strain RIO1, active compounds read low 0.994 | locus YOR231W, strain MKK1, active compounds read low 0.882 | locus YOR329C, strain SCD5, active compounds read low 0.982 | locus YPL031C, strain PHO85, active compounds read low 0.952 | locus YPL153C, strain RAD53, active compounds read low 0.937 | locus YPL204W, strain HRR25, active compounds read low 0.932 | locus YPL209C, strain IPL1, active compounds read low 0.981 | locus YPL256C, strain CLN2, active compounds read low 0.889 | locus YPR025C, strain CCL1, active compounds read low 0.987 | locus YPR106W, strain ISR1, active compounds read low 0.976 | locus YPR111W, strain DBF20, active compounds read low 0.961 | strain NNK1, active compounds read low 0.973 | strain TSCII, active compounds read low 0.984
